Test results: PubChem BioAssay
Active and inactive are the calls of the source. Unless noted, no rule for the calls is given here.

Key:
[1] = test system: Wnt5a (protein binding on small-molecule microarray); test: small molecules binding Wnt5a protein – biophysical, small-molecule microarray, 635/667 nm fluorescence, primary screen (AID 1142); conditions: 635 nm fluorescence, higher = more signal;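 also: fluorescence read at 667 nm with signal to noise per printed feature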
[2] = ATP-based viability of Huh7 replicon cells – cell-based, CellTiter-Glo luminescence, basal, 48 h, cytotoxicity control for HCV replication inhibitor project, primary screen (AID 1143); conditions: higher = more signal, called active from +8 up or from −8 down;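 also: Huh7 hepatoma cells carrying a hepatitis C replication reporter with no stimulus; test concentration not given here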
[3] = Pseudomonas biofilm growth suppression – PAO1 strain, BacTiter-Glo luminescence, LB-PBS, primary screen (AID 1144); conditions: P. aeruginosa PAO1 biofilm, 12 h, higher = more signal
[4] = basal CRE-LacZ reporter activity in PC12 – cell-based, unstimulated, primary screen (AID 1145); conditions: no forskolin, luminescence, 4.5 h, higher = more signal, called active from +8 up or from −8 down
[5] = forskolin-driven CRE-LacZ activity in PC12 – cell-based, CRE-LacZ reporter, forskolin-stimulated, primary screen (AID 1146); conditions: luminescence, 4.5 h, higher = more signal, called active from +8 up or from −8 down;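 also: PC12 cells with 6xCRE LacZ reporter stimulated by forskolin 10 µM; beta-galactosidase reporter signal reflecting CREB driven transcription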
[6] = target: Streptavidin (Streptomyces avidinii) (UniProt P22629); test: compounds binding control protein streptavidin – biophysical, small-molecule microarray, 635/667 nm fluorescence, artefact control for SMM compound annotation, primary screen (AID 1147); conditions: higher = more signal;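 also: signal reflects streptavidin binding to arrayed compounds as a control protein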
Streptavidin (Streptomyces avidinii), sequence (P22629 whole entry, looked up): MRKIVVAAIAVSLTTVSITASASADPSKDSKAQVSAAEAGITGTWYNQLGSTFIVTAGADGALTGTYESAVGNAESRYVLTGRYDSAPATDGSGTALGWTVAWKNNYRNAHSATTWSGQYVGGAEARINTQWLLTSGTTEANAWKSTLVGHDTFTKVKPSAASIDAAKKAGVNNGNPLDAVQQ

[7] = probe aInhba binding on compound microarray – biochemical, small-molecule microarray, 635/667 nm fluorescence, primary screen (AID 1148); conditions: higher = more signal;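 also: score merges 667nm spot fluorescence with signal-to-noise for antibody binding to printed compounds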
Torsin-1A (Homo sapiens) [8] = target: Torsin-1A (Homo sapiens) (UniProt O14656); test: TOR1A wild-type binding on microarray – cell lysate, small-molecule microarray, lysate, 635/667 nm, primary screen (AID 1149); conditions: COS7 hTOR1A-WT lysate, 635 nm fluorescence, higher = more signal
Torsin-1A (Homo sapiens), sequence (O14656 whole entry, looked up): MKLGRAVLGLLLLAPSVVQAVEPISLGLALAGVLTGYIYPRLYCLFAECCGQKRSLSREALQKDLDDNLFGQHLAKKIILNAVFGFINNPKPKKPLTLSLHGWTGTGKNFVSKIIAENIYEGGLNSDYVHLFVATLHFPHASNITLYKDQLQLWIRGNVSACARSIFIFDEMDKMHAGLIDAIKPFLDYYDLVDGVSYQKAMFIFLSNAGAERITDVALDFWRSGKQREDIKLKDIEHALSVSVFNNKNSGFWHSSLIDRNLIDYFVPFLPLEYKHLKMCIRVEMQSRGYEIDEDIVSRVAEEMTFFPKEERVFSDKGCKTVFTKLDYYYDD

Torsin-1A (Homo sapiens) [9] = target: Torsin-1A (Homo sapiens) (UniProt O14656); test: torsin A mutant lysate binding on microarrays – cell lysate, small-molecule microarray, COS7 lysate, 635/667 nm fluorescence, primary screen (AID 1150); conditions: COS7 hTOR1A mutant lysate, 635 nm fluorescence, higher = more signal;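 also: score pools 667 nm emission and signal to noise measuring lysate protein binding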
[10] = test system: Sonic hedgehog protein (Shh); test: Sonic hedgehog microarray binding compounds – biochemical, small-molecule microarray, 635/667 nm fluorescence, primary screen (AID 1151); conditions: 635 nm fluorescence, higher = more signal;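 also: Shh protein binding to compounds spotted on small-molecule microarray slides; score combines spot fluorescence intensity with signal-to-noise across triplicate slides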
[11] = optical density shifts of acrAB sulA E. coli – strain DRC41, OD650, 48 h, E. coli filamentation inducer project, primary screen (AID 1152); conditions: higher = more signal, called active from +8 up or from −8 down;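 also: E. coli MC1000 strain DRC41 lacking acrAB efflux pump and sulA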
[12] = probe aLefty1 binding on compound microarray – biochemical, small-molecule microarray, 635/667 nm fluorescence, primary screen (AID 1153); conditions: higher = more signal;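 also: score merges spot fluorescence with signal-to-noise ratio from the scanned slide images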
[13] = plasmodial surface anion channel blockers, osmotic lysis – cell-based, P. falciparum Indochina, OD700, 1 h, primary screen (AID 1154); conditions: P. falciparum Indochina infected RBC osmotic lysis, higher = more signal, called active from +8 up or from −8 down
[14] = plasmodial surface anion channel blockers, osmotic lysis – cell-based, P. falciparum Indochina, OD700, 2 h, primary screen (AID 1155);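 also: lysis reports solute entry through the parasite surface anion channel PSAC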; conditions: P. falciparum Indochina infected erythrocytes, higher = more signal, called active from +8 up or from −8 down
[15] = changes in parasitized red cell lysis, either direction – P. falciparum Indochina, OD700, 3 h, PSAC antagonist project, primary screen (AID 1156); conditions: P. falciparum-infected erythrocytes, osmotic lysis, higher = more signal, called active from +8 up or from −8 down
[16] = plasmodial surface anion channel blockers, osmotic lysis – cell-based, P. falciparum Indochina, OD700, 18 h, primary screen (AID 1157); conditions: P. falciparum Indochina infected erythrocytes, osmotic lysis OD700, 18 h; higher = more signal, called active from +8 up or from −8 down
[17] = S6 kinase pathway phospho-S6 level changes – cell-based, A549, cytoblot, luminescence, serum-stimulated, primary screen (AID 1158); conditions: 5 h, higher = more signal;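 also: serum-stimulated A549 lung adenocarcinoma cells; signal is phosphorylated S6 detected by cytoblot immunostaining with HRP secondary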
[18] = target: NADPH oxidase 2 (Homo sapiens) (UniProt P04839); test: compounds shifting NOX2 Amplex Red fluorescence – cell-based, HEK293-NOX2, PMA-stimulated, NOX inhibitor project, primary screen (AID 1159); conditions: 45 min, higher = more signal, called active from +8 up or from −8 down; also: test concentration not given here
NADPH oxidase 2 (Homo sapiens), sequence (P04839 whole entry, looked up): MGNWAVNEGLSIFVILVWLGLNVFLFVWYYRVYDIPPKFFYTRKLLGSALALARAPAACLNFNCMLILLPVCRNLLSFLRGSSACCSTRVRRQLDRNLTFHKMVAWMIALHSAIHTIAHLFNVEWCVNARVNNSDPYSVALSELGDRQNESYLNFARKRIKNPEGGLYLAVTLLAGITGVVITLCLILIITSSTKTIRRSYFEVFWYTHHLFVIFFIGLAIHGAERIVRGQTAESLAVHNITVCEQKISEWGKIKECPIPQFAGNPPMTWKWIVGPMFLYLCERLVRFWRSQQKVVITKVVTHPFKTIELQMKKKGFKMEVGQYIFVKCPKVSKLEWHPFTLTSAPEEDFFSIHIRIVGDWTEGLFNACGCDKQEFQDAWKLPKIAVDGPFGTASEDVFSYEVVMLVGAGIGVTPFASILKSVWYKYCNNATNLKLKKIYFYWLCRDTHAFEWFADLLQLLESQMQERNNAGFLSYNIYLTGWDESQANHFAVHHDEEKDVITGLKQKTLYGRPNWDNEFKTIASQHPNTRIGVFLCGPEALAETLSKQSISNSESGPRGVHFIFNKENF

[19] = target: NADPH oxidase 4 (Homo sapiens) (UniProt Q9NPH5); test: compounds shifting NOX4 Amplex Red fluorescence – cell-based, HEK293-NOX4, tetracycline-induced, NOX inhibitor project, primary screen (AID 1160); conditions: HEK293-NOX4, Amplex Red H2O2 fluorescence, 45 min; higher = more signal, called active from +8 up or from −8 down
NADPH oxidase 4 (Homo sapiens), sequence (Q9NPH5 whole entry, looked up): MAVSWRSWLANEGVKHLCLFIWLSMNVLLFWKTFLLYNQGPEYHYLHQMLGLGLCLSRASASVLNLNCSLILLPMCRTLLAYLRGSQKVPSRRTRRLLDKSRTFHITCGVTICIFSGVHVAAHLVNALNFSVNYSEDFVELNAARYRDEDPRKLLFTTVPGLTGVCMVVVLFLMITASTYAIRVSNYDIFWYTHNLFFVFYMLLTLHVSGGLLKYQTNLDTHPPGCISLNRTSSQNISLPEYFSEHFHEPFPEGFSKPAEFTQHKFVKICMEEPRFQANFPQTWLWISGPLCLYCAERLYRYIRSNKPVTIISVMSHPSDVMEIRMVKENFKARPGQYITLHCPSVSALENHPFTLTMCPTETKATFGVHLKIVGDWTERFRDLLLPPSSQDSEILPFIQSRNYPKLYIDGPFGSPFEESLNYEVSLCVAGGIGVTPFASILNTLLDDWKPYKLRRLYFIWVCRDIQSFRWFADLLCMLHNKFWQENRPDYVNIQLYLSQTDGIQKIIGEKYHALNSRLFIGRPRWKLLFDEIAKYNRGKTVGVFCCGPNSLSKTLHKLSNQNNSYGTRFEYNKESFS

[20] = target: NADPH oxidase 5 (Homo sapiens) (UniProt Q96PH1); test: compounds shifting NOX5 Amplex Red fluorescence – cell-based, HEK293-NOX5, NOX inhibitor project, primary screen (AID 1161); conditions: HEK293-NOX5, ionomycin, 45 min, higher = more signal
NADPH oxidase 5 (Homo sapiens), sequence (Q96PH1 whole entry, looked up): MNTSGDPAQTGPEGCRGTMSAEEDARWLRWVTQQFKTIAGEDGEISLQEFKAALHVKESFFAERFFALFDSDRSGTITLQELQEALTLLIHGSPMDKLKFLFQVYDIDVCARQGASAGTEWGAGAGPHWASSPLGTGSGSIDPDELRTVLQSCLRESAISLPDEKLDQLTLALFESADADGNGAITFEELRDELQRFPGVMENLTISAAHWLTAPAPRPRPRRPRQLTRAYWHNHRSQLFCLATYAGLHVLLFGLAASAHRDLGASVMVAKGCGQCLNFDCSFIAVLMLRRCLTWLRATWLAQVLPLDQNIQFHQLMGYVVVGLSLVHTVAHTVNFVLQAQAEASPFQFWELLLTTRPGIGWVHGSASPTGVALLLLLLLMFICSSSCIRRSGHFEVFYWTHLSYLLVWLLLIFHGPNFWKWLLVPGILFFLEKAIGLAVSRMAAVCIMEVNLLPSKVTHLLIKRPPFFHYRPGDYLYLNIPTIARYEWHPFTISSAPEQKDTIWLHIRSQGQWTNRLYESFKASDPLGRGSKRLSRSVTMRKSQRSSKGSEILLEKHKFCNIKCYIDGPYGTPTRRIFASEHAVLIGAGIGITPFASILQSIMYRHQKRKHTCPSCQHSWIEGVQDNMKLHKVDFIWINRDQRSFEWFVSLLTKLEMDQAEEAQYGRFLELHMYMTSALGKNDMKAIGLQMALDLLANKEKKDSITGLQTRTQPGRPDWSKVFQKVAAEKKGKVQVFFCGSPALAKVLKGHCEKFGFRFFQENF

For `C=CCOC(=O)[C@@H]1[C@H]2C(=O)O[C@H](c3ccccc3)[C@H](c3ccccc3)N2[C@H](c2ccc(OCCOC(=O)[C@H]3C[C@H]4C(=O)N5CCC[C@H]5C(=O)N4[C@H]3c3ccc(O)cc3)cc2)[C@@]12C(=O)Nc1ccc(I)cc12`, the composite z-score [1] was 0.259, the z-score [2] was -2.3 (inactive) and the z-score [3] was -0.212 (inactive). The z-score [4] was 0.277 (inactive), the z-score [5] was -0.466 (inactive) and the composite z-score [6] was -0.033. It also gave a composite z-score [7] of -0.0775, a composite z-score (Torsin-1A (Homo sapiens) [8]) of 0.919 and a composite z-score (Torsin-1A (Homo sapiens) [9]) of 0.98. For the same compound, the composite z-score [10] was 2.15, the z-score [11] was 0.371 (inactive) and the composite z-score [12] was 0.19. For the same compound, the z-score [13] was 1.37 (inactive), the z-score [14] was -0.552 (inactive) and the z-score [15] was 0.777 (inactive). The z-score [16] was -1.37 (inactive), the z-score [17] was 0.718 and the z-score [18] was 0.986 (inactive). For the same compound, the z-score [19] was 1.1 (inactive) and the z-score [20] was 1.36.

With `COCCOC(=O)N1C(=O)[C@@]2(c3cc(C#Cc4ccc(OC)cc4)ccc31)[C@H](c1ccccc1OCCO)N1[C@H](c3ccccc3)[C@H](c3ccccc3)OC(=O)[C@H]1[C@@H]2C(=O)NC[C@H](O)c1ccccc1` the composite z-score [1] was 0.609, the z-score [2] was -3.23 (inactive) and the z-score [3] was -0.436 (inactive). The z-score [4] was -0.602 (inactive), the z-score [5] was -0.0611 (inactive) and the composite z-score [6] was 0.115. It also gave a composite z-score [7] of 0.143, a composite z-score (Torsin-1A (Homo sapiens) [8]) of 0.175 and a composite z-score (Torsin-1A (Homo sapiens) [9]) of 0.525. The composite z-score [10] was 2.21, the z-score [11] was 0.216 (inactive) and the composite z-score [12] was 0.396. For the same compound, the z-score [13] was 2.92 (inactive), the z-score [14] was 2.16 (inactive) and the z-score [15] was -0.76 (inactive). For the same compound, the z-score [16] was 0.804 (inactive), the z-score [17] was -0.325 and the z-score [18] was 1.16 (inactive). For the same compound, the z-score [19] was 1.16 (inactive) and the z-score [20] was 0.967.

For `COC(=O)[C@@]1(Cc2ccc(OC)cc2)[C@H]2c3cc(C(=O)N(C)C)n(CCc4ccccn4)c3C[C@H]2CN1C(=O)c1ccccc1`, the composite z-score [1] was 1.19, the z-score [2] was -2.18 (inactive) and the z-score [3] was 0.165 (inactive). For the same compound, the z-score [4] was 1.92 (inactive), the z-score [5] was 0.577 (inactive) and the composite z-score [6] was 1.86. For the same compound, the composite z-score [7] was 1.17, the composite z-score (Torsin-1A (Homo sapiens) [8]) was -0.128 and the composite z-score (Torsin-1A (Homo sapiens) [9]) was 1.04. For the same compound, the composite z-score [10] was -0.127, the z-score [11] was -1.83 (inactive) and the composite z-score [12] was 1.64. The z-score [13] was 3.81 (inactive), the z-score [14] was 1.77 (inactive) and the z-score [15] was 1.01 (inactive). The z-score [16] was 1.58 (inactive), the z-score [17] was -0.334 and the z-score [18] was 0.63 (inactive). For the same compound, the z-score [19] was -0.925 (inactive) and the z-score [20] was -1.04.

In the case of `COC(=O)[C@@]1(Cc2ccc(F)cc2)[C@H]2c3cc(C(=O)N(C)C)n(Cc4cc(F)c(F)c(F)c4)c3C[C@H]2CN1C(=O)c1ccccc1`, the composite z-score [1] was 0.283, the z-score [2] was -3 (inactive) and the z-score [3] was 0.459 (inactive). For the same compound, the z-score [4] was 1.53 (inactive), the z-score [5] was 0.578 (inactive) and the composite z-score [6] was 1.25. The composite z-score [7] was 1.08, the composite z-score (Torsin-1A (Homo sapiens) [8]) was -0.272 and the composite z-score (Torsin-1A (Homo sapiens) [9]) was 0.193. For the same compound, the composite z-score [10] was -0.176, the z-score [11] was -1.42 (inactive) and the composite z-score [12] was 0.5. For the same compound, the z-score [13] was 4.21 (inactive), the z-score [14] was 0.548 (inactive) and the z-score [15] was 0.365 (inactive). The z-score [16] was 1.16 (inactive), the z-score [17] was -0.359 and the z-score [18] was 0.525 (inactive). For the same compound, the z-score [19] was 2.18 (inactive) and the z-score [20] was 1.26.

With `C[N+](C)(C)CCCCNC(=O)[C@H]1C[C@H]2C(=O)N3CCC[C@H]3C(=O)N2[C@H]1c1cccc(OCCO)c1` the composite z-score [1] was 0.0504, the z-score [2] was 0.254 (inactive) and the z-score [3] was -0.148 (inactive). For the same compound, the z-score [4] was -0.667 (inactive), the z-score [5] was -0.359 (inactive) and the composite z-score [6] was -0.704. The composite z-score [7] was 0.0569, the composite z-score (Torsin-1A (Homo sapiens) [8]) was -0.215 and the composite z-score (Torsin-1A (Homo sapiens) [9]) was 0.678. For the same compound, the composite z-score [10] was 2, the z-score [11] was 0.364 (inactive) and the composite z-score [12] was 0.0861. The z-score [13] was 3.34 (inactive), the z-score [14] was 0.503 (inactive) and the z-score [15] was -0.78 (inactive). For the same compound, the z-score [16] was 0.277 (inactive), the z-score [17] was -0.555 and the z-score [18] was -1.52 (inactive). The z-score [19] was 0.00366 (inactive) and the z-score [20] was -1.41.

For `CCCC#C[Si](O[C@H](CC)c1cn(Cc2cccc(Cl)c2)nn1)(C(C)C)C(C)C`, the composite z-score [1] was 0.227, the z-score [2] was -1 (inactive) and the z-score [3] was -0.618 (inactive). The z-score [4] was -0.505 (inactive), the z-score [5] was -0.558 (inactive) and the composite z-score [6] was 0.379. The composite z-score [7] was 0.192, the composite z-score (Torsin-1A (Homo sapiens) [8]) was 0.882 and the composite z-score (Torsin-1A (Homo sapiens) [9]) was 0.244. For the same compound, the composite z-score [10] was 0.773, the z-score [11] was 1.68 (inactive) and the composite z-score [12] was 0.171. The z-score [13] was 0.131 (inactive), the z-score [14] was 0.659 (inactive) and the z-score [15] was -0.871 (inactive). For the same compound, the z-score [16] was 0.283 (inactive), the z-score [17] was -0.131 and the z-score [18] was 0.041 (inactive). The z-score [19] was 0.076 (inactive) and the z-score [20] was 0.842.

With `C=CCN1C(=O)[C@]2(O[C@H](CCn3cc([C@H](O)c4ccccc4)nn3)[C@@H]([Si](C)(C)c3ccc(OC)cc3)[C@@H]2C)c2ccccc21` the composite z-score [1] was -0.336, the z-score [2] was -3.87 (inactive) and the z-score [3] was -0.151 (inactive). For the same compound, the z-score [4] was 2.23 (inactive), the z-score [5] was -0.979 (inactive) and the composite z-score [6] was -0.957. It also gave a composite z-score [7] of -0.203, a composite z-score (Torsin-1A (Homo sapiens) [8]) of -0.704 and a composite z-score (Torsin-1A (Homo sapiens) [9]) of -0.73. The composite z-score [10] was 0.238, the z-score [11] was -0.554 (inactive) and the composite z-score [12] was -0.0099. The z-score [13] was 4.6 (inactive), the z-score [14] was 1.02 (inactive) and the z-score [15] was 0.914 (inactive). The z-score [16] was 0.843 (inactive), the z-score [17] was 0.256 and the z-score [18] was 0.952 (inactive). The z-score [19] was 0.055 (inactive) and the z-score [20] was -0.251.

For `COC(=O)[C@@]1(Cc2ccc(F)cc2)[C@H]2c3cc(C(=O)N(C)C)n(Cc4ccccc4)c3C[C@H]2CN1C(=O)c1ccccc1`, the composite z-score [1] was 0.198, the z-score [2] was -2.67 (inactive) and the z-score [3] was -0.22 (inactive). For the same compound, the z-score [4] was -0.379 (inactive), the z-score [5] was 1.42 (inactive) and the composite z-score [6] was 1.16. The composite z-score [7] was 0.218, the composite z-score (Torsin-1A (Homo sapiens) [8]) was -0.243 and the composite z-score (Torsin-1A (Homo sapiens) [9]) was 0.099. The composite z-score [10] was 0.0292, the z-score [11] was -1.39 (inactive) and the composite z-score [12] was 0.342. The z-score [13] was 2.6 (inactive), the z-score [14] was 0.672 (inactive) and the z-score [15] was 0.657 (inactive). The z-score [16] was 1.23 (inactive), the z-score [17] was -0.231 and the z-score [18] was 1.01 (inactive). For the same compound, the z-score [19] was 0.734 (inactive) and the z-score [20] was 1.89.
